High-throughput results deposited in PubChem by National Center for Advancing Translational Sciences (NCATS).
Sfp inh: blocks B. subtilis Sfp PPTase activity | 310,000 tested, 3.5% active | Potency, µM, inactives show largest response in the series, negative = inhibition, usual class: inhibitors | Q9F4F7 | AID 1490 | Biochemical Sfp PPTase activity, qHTS;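 further: the enzyme is Sfp with the accession as filed and its product quenches rhodamine fluorescence; 0% = enzyme reaction without inhibitor and -100% = no enzyme wells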
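Reaction rates are the 30-min fluorescence difference (ex 525, em 598 nm) in wells containing 15 nM Sfp, 5 uM rhodamine-CoA and 12.5 uM BHQ-2-YbbR at pH 7.6 with 10 mM MgCl2.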
Epigenetic reg: regulators of epigenetic silencing causing reporter derepression in mouse cells; murine LDR cells, GFP reporter derepression, 30 h; Potency, µM (top dose mostly 53.9 µM), for inactives: at the top dose GFP activation, usual class: activators; 280,000 tested, 0.2% active; further: % of control where 0% means no effect; nearly all actives have a fitted effect of over 60% in size
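GFP-positive cell count by laser-scanning cytometry (objects 20–120 um) after 30 h, 37 C compound exposure of murine LDR cells; reporter is CMV-GFP integrated at a silenced locus, inducible by HDAC or DNMT inhibitors.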
VP16 counter: inhibits Gal4-VP16 luciferase reporter, ROR gamma counter-screen; 310,000 tested, 3.5% active; Potency, µM (titrated, usually from 53.6 µM), for the others: at the highest dose activity, negative = inhibition, usual class: inhibitors; AID 2546; Drosophila S2 Gal4-VP16 UAS-luciferase, luminescence, 20 h;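 further: Gal4-VP16 expression switched on by copper sulfate through the metallothionein promoter; on the % scale 0 is the no-effect control and ±100 the full control effect; nearly all actives have a fitted effect of over 50% in size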
PINK1 expr mod: changes PINK1 expression; PINK1 immunofluorescence, high-content cytometry, 24 h; Potency, µM (doses to about 76.6 µM), without a hit: at the top dose activation (PINK1 increase), usual class: activators; 410,000 tested, 0.2% active; active means well fitted activation curve with a large enough effect; inconclusive means small, poorly fitted or top-dose-only effect; cell line not stated here; further: % of control where 0% means no effect; nearly all actives have a fitted effect of over 65% in size
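Measures PINK1 amount and localization on or inside mitochondria by immunofluorescence. Stable cells get compounds at 5 concentrations for 24 hours before fixation and staining; CCCP controls included.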
ClpP mod: qHTS Assay for Activators of ClpP | purified B. subtilis ClpP, FRET peptide cleavage, 20 min | 340,000 tested, 1.9% active | Potency, µM (top dose mostly 57.5 µM), for inactives: at the highest dose activity change, negative = active | AID 651965, 2013 | ATP-dependent Clp protease proteolytic subunit (Bacillus subtilis (strain 168)), P80244; active means well fitted falling curve with a large enough effect; inconclusive means small, poorly fitted or top-dose-only effect; inactive means no such curve, though single readings can be large or run the other way; further: the source files actives as falling curves though it sought activators and does not explain the sign; nearly all actives have a fitted effect of over 65% in size
Target sequence (P80244 whole entry, looked up): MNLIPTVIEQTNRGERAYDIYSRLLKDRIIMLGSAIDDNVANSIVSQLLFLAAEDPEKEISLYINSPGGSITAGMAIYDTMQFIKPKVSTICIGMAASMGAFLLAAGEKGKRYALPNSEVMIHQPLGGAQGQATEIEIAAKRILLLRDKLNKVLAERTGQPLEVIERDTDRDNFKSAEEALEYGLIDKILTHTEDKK
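Purified B. subtilis ClpP, 10 microg/mL final in Tris/HCl pH8 with KCl, BSA, glycerol and Tween-20, cleaved an Abz/nitrotyrosine-quenched decapeptide. Fluorescence (ex 320, em 430) was read at 0 and 20 min at room temperature. Delta was normalized to 5.8 microM ADEP and DMSO/no-enzyme controls.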
RORg inh: blocks mouse ROR gamma transcriptional activity. 310,000 tested, 5.4% active. Drosophila S2 Gal4-RORgamma UAS-luciferase reporter, 20 h. Potency, µM (doses to about 53.6 µM), inactives show top-dose activity change, negative = inhibition, hits mostly inhibitors; further: on the % scale 0 is the no-effect control and ±100 the full control effect; nearly all actives have a fitted effect of over 60% in size
Target sequence (P51450 whole entry, looked up, the tested form may be a part): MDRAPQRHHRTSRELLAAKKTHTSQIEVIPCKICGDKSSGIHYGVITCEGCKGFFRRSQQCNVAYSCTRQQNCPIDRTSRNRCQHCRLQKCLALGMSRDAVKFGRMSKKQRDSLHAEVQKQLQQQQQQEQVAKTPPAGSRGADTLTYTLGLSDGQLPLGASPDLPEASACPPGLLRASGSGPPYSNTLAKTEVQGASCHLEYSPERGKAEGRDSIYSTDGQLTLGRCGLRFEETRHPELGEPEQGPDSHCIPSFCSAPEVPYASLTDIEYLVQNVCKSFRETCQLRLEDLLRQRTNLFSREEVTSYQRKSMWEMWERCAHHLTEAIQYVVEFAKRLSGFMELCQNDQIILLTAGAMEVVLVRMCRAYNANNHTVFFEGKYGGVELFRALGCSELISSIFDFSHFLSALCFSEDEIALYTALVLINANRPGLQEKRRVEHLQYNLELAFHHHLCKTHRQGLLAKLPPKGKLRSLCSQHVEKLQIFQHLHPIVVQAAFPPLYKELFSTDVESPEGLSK
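Read-out: Photinus luciferase luminescence; inhibitors lower reporter signal. Insect Schneider cells with Gal4-ROR gamma fusion under metallothionein promoter, UAS reporter; 700 uM final copper sulfate induction, 20 hr, ambient temperature.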
* hit, by the source's call; u = inconclusive; x = no result given; [ ] = dose if it differs, or a comment. Rows were chosen to be rich in hits. Some 8.1% of all compounds tested hit in one or more screens of this group. Unless noted, the call rests on the fitted dose curve; in most records, active means well fitted curve in the direction sought with a large enough effect; inconclusive means small, poorly fitted or top-dose-only effect, or another doubt; inactive means no such curve, though single readings can be large; an effect the other way counts as inactive or inconclusive. Potency means the concentration at half of the fitted maximal effect.

SMILES	Sfp inh	Epigenetic reg	VP16 counter	PINK1 expr mod	ClpP mod	RORg inh
Cc1cc(NC(=O)c2ccc(F)cc2F)n(-c2nc3ccccc3[nH]2)n1	0.5%	-1.1%	1.78µM*	u	-15.7%	1.12µM*
COc1ccc(-c2csc(NC(=O)c3ccccc3NS(=O)(=O)c3ccc(C)cc3)n2)cc1	5.4%	0.0%	u	14.1µM*	u	35.4%[10 µM]
CC(=O)Nc1cccc(NC(=O)CSc2ccc(-c3ccco3)nn2)c1	31.6µM*	x	2.6%	-1.4%	-7.6%	-12.2%
Cc1c(CCOC(=O)c2ccc(N3CCOCC3)c([N+](=O)[O-])c2)sc[n+]1CC#N	3.1%	-0.5%	-5.0%	-4.1%	x	23.4%
O=C(NCCCc1nc2ccccc2n1CCCCOc1ccccc1)C1CCCCC1	x	x	x	2.8%	0.2%	x
O=C(NC(=S)Nc1cc(C(F)(F)F)ccc1N1CCOCC1)c1ccco1	15.2%	-1.0%	11.2µM*	0.4%	x	1.41µM*
COc1ccccc1C(=O)Nc1cc(Cl)ccc1-n1cncn1	12.4%	x	-15.3%	0.2%	-21.2%	11.2µM*
COc1ccc(-c2nn(-c3ccccc3)cc2CO)cc1OC	4.9%	-1.0%	2.4%	3.4%	11.2µM*	-15.0%
Cc1ccc(OCCn2cc(C(=O)C3CCCCC3)c3ccccc32)cc1	x	2.9%	x	3.4%	-5.4%	x
COC(=O)c1cc(CNC(=O)c2ccc(N(C)C)cc2)cc(NC(=O)c2ccccc2Cl)c1	x	x	x	0.2%	x	x
COCCNC(=O)C1CCN(S(=O)(=O)c2ccc3c(c2)CCCN3C(C)=O)CC1	x	1.1%	x	-0.8%	0.0%	x
Cc1cc2nc(-c3ccc(NC(=O)C(C)C)cc3)oc2cc1C	15.2%	4.8%	u	-2.4%	31.3%	u
CCOc1ccc(CCNC(=O)c2cc3c(=O)n(CC)c4ccccc4c3s2)cc1OCC	x	-1.1%	x	0.3%	-7.7%	x
CCC(=O)N1CCc2cc(CNC(=O)C(CC)c3ccccc3)ccc21 (stereo not drawn)	x	0.0%	x	1.6%	1.1%	x
CC(C)(C)OC(=O)N1Cc2cc3ccccc3nc2C1	x	x	x	0.7%	-1.5%	x
COc1cccc(NC(=O)C2CC(=O)N=C(N)S2)c1 (stereo not drawn)	24.4%	-1.0%	-0.6%	-0.6%	0.4%	16.5%
O=C(NC(=S)Nc1nc(-c2ccc([N+](=O)[O-])cc2)cs1)c1ccco1	-17.3%	x	u	14.3%	1.5%	2.24µM*
CCOC(=O)c1noc2ncn(CC(=O)Nc3ccc(OC)c(Cl)c3)c(=O)c12	x	1.7%	x	0.8%	-1.1%	x
CC(=O)c1ccc(NC(=S)N2c3ccccc3CC2C)cc1 (stereo not drawn)	-51.0%	1.3%	0.2%	-1.2%	0.3%	u
CCCCCCc1cc2cc(C(=O)Nc3ccc(OC)cc3)c(=O)oc2cc1O	8.7%	-0.9%	-6.0%	39.8µM*	-0.2%	10.9%
COCCCNC(=O)CCCn1c(SCC(=O)c2ccc(Br)cc2)nc2c(sc3ccccc32)c1=O	x	0.0%	x	-1.6%	-7.8%	x
COc1ccc2c(c1)c(=O)c(C(=O)c1ccccc1)cn2CC(=O)Nc1ccc2c(c1)OCO2	x	u	x	0.1%	-1.6%	x
Cc1ccc(-n2ncc3c(N4CCN(Cc5ccccc5)CC4)ncnc32)cc1Cl	x	0.9%	x	0.0%	-1.3%	x
O=C(N/N=C/C1CC=CCC1)c1ccc(O)cc1O (stereo not drawn)	-0.3%	3.2%	2.82µM*	-0.8%	-1.8%	1.12µM*
Cn1cccc1C(=O)NCCc1ccc(Cl)cc1	23.8%	x	15.0%	1.5%	-1.8%	u
SMILES	Sfp inh	Epigenetic reg	VP16 counter	PINK1 expr mod	ClpP mod	RORg inh
COc1cc2c(cc1/C=C/C(=O)O)OC(C)C2 (stereo not drawn)	8.5%	-0.5%	6.3%	-1.0%	3.8%	-14.1%
Cc1ccc(S(=O)(=O)N(C)C)cc1NC(=S)NC(C)CCCC(C)C (stereo not drawn)	22.6%	0.1%	u	u	-3.5%	17.8µM*
COC(=O)c1ccc(Oc2nc(C)cc(Oc3ccccc3)n2)cc1	3.4%	-1.0%	-0.9%	-0.7%	-0.6%	u
O=C(c1ccc([N+](=O)[O-])o1)N1CCOCC1	9.1%	0.0%	-3.8%	-0.8%	x	15.8µM*
C=CCNC(=O)/C(C#N)=C/c1ccc(SC)cc1	-10.9%	1.6%	11.2%	-2.3%	25.1µM*	-1.9%
O=C(Nc1nc(-c2ccccc2)c(-c2ccccc2)o1)c1ccc(F)cc1	9.2%	-2.6%	2.82µM*	2.3%	u	1.41µM*
CCC1(c2ccc(F)cc2)NC(=O)N(CC(=O)Nc2ccc(-c3nc4ccc(C)cc4s3)cc2)C1=O (stereo not drawn)	-10.1%	4.8%	-13.8%	22.3%	7.94µM*	0.447µM*
N#Cc1cc(C(=O)c2cc(Br)ccc2O)cn(Cc2ccccc2)c1=O	2.1%	2.5%	u	u	x	u
Cc1ccc(-c2c[nH]c(=S)n2-c2ccccc2)cc1	20µM*	2.5%	5.01µM*	-1.1%	-5.4%	1.26µM*
CCCN1CN(Cc2ccccc2)CNC1=S	-11.7%	0.0%	7.08µM*	-1.0%	-3.9%	6.31µM*
CCCCNC(=S)N1CCN(C(c2ccccc2)c2ccccc2)CC1	14.5%	-1.4%	u	0.7%	x	3.16µM*
Cc1ccc(CNC(=O)c2ccc(N3CCC4(CC3)CC(c3ccccc3)=NO4)c(N)c2)cc1	18.9%	x	u	1.7%	8.91µM*	-19.4%
O=C(Cn1c(=O)n(-c2ccccc2)c(=O)c2sc3ccccc3c21)NC1CCCC1	x	9.0%	x	0.2%	3.6%	x
CCOC(=O)c1cccc(NC(=O)CCc2c(C)nc3c4cccnc4nn3c2C)c1	x	-3.4%	x	0.7%	3.8%	x
O=C(NCc1ccco1)c1ccccc1Br	17.1%	-1.1%	-1.9%	0.1%	-1.0%	15.7%
NCCNCCNCCN	16.8%	0.1%	-10.9%	0.5%	-3.4%	9.2%
COc1ccc(OC)c(NC(=S)N2CCC(C(O)(c3ccccc3)c3ccccc3)CC2)c1	8.7%	0.0%	u	-1.2%	1.2%	15.8µM*
COc1ccc2c(c1)c1nc3ccccc3nc1n2CCn1c(=O)oc2ccccc21	7.6%	0.0%	-10.2%	3.98µM*	1.8%	6.6%
CC(C)(C)OC(=O)[C@H](Cc1ccccc1)NC(=O)c1nc[nH]c1C(=O)NC1CCN(C(=O)OC(C)(C)C)CC1	24.1%	-0.5%	7.08µM*	-1.3%	3.6%	5.01µM*
Cc1nn(-c2ccc(N3CCCCC3)nn2)c(C)c1CCC(=O)NCc1ccccc1	x	0.0%	x	1.5%	-1.5%	x
